Data published in PubChem BioAssay AID1159580 (chemical genetic matrix, 2015).
In all, about 5,500 compounds went through this assay and about 2,000 (36%) were called active. Inconclusive results (about 18%) are left out. No stated cut-off is given here; in the data, active means normalized growth mostly below about 0.91 (no sharp cut-off); inconclusive means no clear call, values can overlap the other calls; inactive means mostly above about 0.92. The list shows a part of the results.

Test: chemical genetic growth profiling, strain panel (AID 1159580);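 further: tested at 20 µM; growth read once vehicle control cultures reached saturation at 30 °C; 1 = growth at the plate median or of vehicle wells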
Details: S. cerevisiae deletion strains, growth OD

Measured: normalized growth

COc1cc2nc(N(C)CCCNC(=O)C3CCCO3)nc(N)c2cc1OC (stereo not given)
inactive: locus YAL021C, strain ccr4, stronger effect = lower value 1.02 | locus YAL026C, strain drs2, stronger effect = lower value 1 | locus YAL030W, strain snc1, stronger effect = lower value 0.979 | locus YBL061C, strain skt5, stronger effect = lower value 0.986 | locus YBR009C, strain hhf1, stronger effect = lower value 1.01 | locus YBR021W, strain FUR4, stronger effect = lower value 0.994 | locus YBR023C, strain chs3, stronger effect = lower value 0.997 | locus YBR171W, strain sec66, stronger effect = lower value 0.988 | locus YBR229C, strain ROT2, stronger effect = lower value 1 | locus YBR231C, strain swc5, stronger effect = lower value 0.998 | locus YBR279W, strain paf1, stronger effect = lower value 0.993 | locus YCL011C, strain gbp2, stronger effect = lower value 0.993 | locus YCL016C, strain dcc1, stronger effect = lower value 1 | locus YCL029C, strain bik1, stronger effect = lower value 1.02 | locus YCL061C, strain MRC1, stronger effect = lower value 0.996 | locus YCL069W, strain vba3, stronger effect = lower value 0.993 | locus YCR088W, strain abp1, stronger effect = lower value 0.986 | locus YDL005C, strain med2, stronger effect = lower value 1 | locus YDL035C, strain GPR1, stronger effect = lower value 1.03 | locus YDL040C, strain nat1, stronger effect = lower value 0.993 | locus YDL074C, strain BRE1, stronger effect = lower value 1.03 | locus YDL101C, strain DUN1, stronger effect = lower value 1.01 | locus YDL185W, strain tfp1, stronger effect = lower value 1.02 | locus YDL192W, strain arf1, stronger effect = lower value 1.01 | locus YDR001C, strain nth1, stronger effect = lower value 0.997 | locus YDR069C, strain doa4, stronger effect = lower value 0.991 | locus YDR101C, strain arx1, stronger effect = lower value 1.01 | locus YDR137W, strain rgp1, stronger effect = lower value 1 | locus YDR159W, strain sac3, stronger effect = lower value 1.03 | locus YDR162C, strain NBP2, stronger effect = lower value 1.03 | locus YDR195W, strain ref2 0.972 | locus YDR297W, strain sur2, stronger effect = lower value 1 | locus YDR318W, strain mcm21, stronger effect = lower value 1.02 | locus YDR334W, strain swr1, stronger effect = lower value 0.999 | locus YDR335W, strain msn5, stronger effect = lower value 1 | locus YDR388W, stronger effect = lower value 0.999 | locus YDR392W, strain spt3, stronger effect = lower value 1.01 | locus YDR502C, strain sam2, stronger effect = lower value 1 | locus YEL003W, strain gim4, stronger effect = lower value 1 | locus YEL037C, strain rad23, stronger effect = lower value 0.998 | locus YEL061C, strain CIN8 (second series), stronger effect = lower value 0.986 | locus YEL061C, strain CIN8, stronger effect = lower value 1.01 | locus YER015W, strain faa2, stronger effect = lower value 0.995 | locus YER016W, strain bim1, stronger effect = lower value 0.998 | locus YER110C, stronger effect = lower value 1 | locus YER111C, strain swi4, stronger effect = lower value 0.987 | locus YER155C, strain BEM2 (second series), stronger effect = lower value 0.999 | locus YER155C, strain BEM2, stronger effect = lower value 0.998 | locus YER167W, strain BCK2, stronger effect = lower value 1.01 | locus YFR010W, strain ubp6, stronger effect = lower value 0.992 | locus YGL078C, strain dbp3, stronger effect = lower value 1 | locus YGL086W, strain mad1, stronger effect = lower value 1.01 | locus YGL167C, strain pmr1, stronger effect = lower value 0.995 | locus YGL173C, strain kem1, stronger effect = lower value 0.994 | locus YGL227W, strain vid30, stronger effect = lower value 0.986 | locus YGL240W, strain doc1, stronger effect = lower value 0.987 | locus YGL248W, strain PDE1, stronger effect = lower value 1.01 | locus YGL253W, strain hxk2, stronger effect = lower value 0.992 | locus YGR135W, strain pre9, stronger effect = lower value 0.998 | locus YGR252W, strain gcn5, stronger effect = lower value 0.95 | locus YHR013C, strain ard1, stronger effect = lower value 0.999 | locus YHR027C, strain rpn1, stronger effect = lower value 0.997 | locus YHR030C, strain SLT2, stronger effect = lower value 1.03 | locus YHR079C, strain IRE1 (second series), stronger effect = lower value 0.997 | locus YHR094C, strain hxt1, stronger effect = lower value 1 | locus YHR129C, strain ARP1, stronger effect = lower value 1.01 | locus YHR142W, strain chs7, stronger effect = lower value 0.979 | locus YHR200W, strain rpn10, stronger effect = lower value 1.01 | locus YIL066C, strain RNR3, stronger effect = lower value 1.04 | locus YIL073C, strain SPO22, stronger effect = lower value 1.03 | locus YIL125W, strain kgd1, stronger effect = lower value 1.01 | locus YIR030C, strain dcg1, stronger effect = lower value 0.995 | locus YJL092W, strain hpr5, stronger effect = lower value 0.995 | locus YJL095W, strain BCK1 (second series), stronger effect = lower value 0.994 | locus YJL095W, strain BCK1, stronger effect = lower value 1.03 | locus YJL115W, strain asf1, stronger effect = lower value 1 | locus YJL129C, strain trk1, stronger effect = lower value 1 | locus YJL134W, strain LCB3, stronger effect = lower value 1.02 | locus YJL154C, strain vps35, stronger effect = lower value 0.993 | locus YJL164C, strain tpk1, stronger effect = lower value 1 | locus YJL166W, strain qcr8, stronger effect = lower value 0.985 | locus YJL168C, strain set2, stronger effect = lower value 0.994 | locus YJL187C, strain SWE1 (second series), stronger effect = lower value 1.02 | locus YJL187C, strain SWE1, stronger effect = lower value 0.999 | locus YJR043C, strain POL32, stronger effect = lower value 1.03 | locus YJR075W, strain HOC1, stronger effect = lower value 1.01 | locus YKL009W, strain mrt4, stronger effect = lower value 1.01 | locus YKL068W, stronger effect = lower value 1.01 | locus YKL085W, strain MDH1 (second series), stronger effect = lower value 1.02 | locus YKL085W, strain MDH1, stronger effect = lower value 1.02 | locus YKL190W, strain CNB1, stronger effect = lower value 1.03 | locus YKR001C, strain vps1, stronger effect = lower value 1.01 | locus YKR026C, strain gcn3, stronger effect = lower value 0.995 | locus YKR091W, strain srl3, stronger effect = lower value 0.995 | locus YLL001W, strain dnm1, stronger effect = lower value 0.99 | locus YLL026W, stronger effect = lower value 0.992 | locus YLL041C, strain sdh2, stronger effect = lower value 0.998 | locus YLR027C, strain aat2, stronger effect = lower value 0.991 | locus YLR039C, strain RIC1, stronger effect = lower value 1.07 | locus YLR058C, strain SHM2, stronger effect = lower value 1.02 | locus YLR102C, strain apc9, stronger effect = lower value 1.01 | locus YLR221C, strain rsa3, stronger effect = lower value 0.998 | locus YLR258W, strain gsy2, stronger effect = lower value 0.994 | locus YLR262C, strain YPT6 (second series), stronger effect = lower value 0.981 | locus YLR262C, strain YPT6, stronger effect = lower value 1.07 | locus YLR268W, strain sec22, stronger effect = lower value 0.99 | locus YLR320W, strain mms22, stronger effect = lower value 1 | locus YLR330W, strain CHS5, stronger effect = lower value 1.02 | locus YLR342W, strain FKS1 (second series), stronger effect = lower value 1.03 | locus YLR342W, strain FKS1, stronger effect = lower value 0.995 | locus YLR357W, strain rsc2, stronger effect = lower value 0.984 | locus YLR370C, strain arc18, stronger effect = lower value 1.01 | locus YLR371W, strain rom2, stronger effect = lower value 1.02 | locus YLR384C, strain iki3, stronger effect = lower value 0.988 | locus YLR418C, strain cdc73, stronger effect = lower value 0.995 | locus YML016C, strain PPZ1, stronger effect = lower value 1.01 | locus YML032C, strain rad52, stronger effect = lower value 1 | locus YML120C, strain ndi1, stronger effect = lower value 0.998 | locus YML124C, strain tub3, stronger effect = lower value 0.997 | locus YMR058W, strain fet3, stronger effect = lower value 0.996 | locus YMR078C, strain ctf18, stronger effect = lower value 0.998 | locus YMR125W, strain sto1, stronger effect = lower value 0.995 | locus YMR129W, stronger effect = lower value 0.987 | locus YMR205C, strain PFK2, stronger effect = lower value 0.993 | locus YMR223W, strain ubp8, stronger effect = lower value 1.03 | locus YMR231W, strain pep5, stronger effect = lower value 1 | locus YMR307W, strain GAS1, stronger effect = lower value 1.02 | locus YNL067W, strain RPL9B, stronger effect = lower value 1.02 | locus YNL071W, strain lat1, stronger effect = lower value 1 | locus YNL209W, strain ssb2, stronger effect = lower value 0.996 | locus YNL233W, strain BNI4, stronger effect = lower value 1.02 | locus YNL248C, strain rpa49, stronger effect = lower value 0.982 | locus YNL250W, strain rad50, stronger effect = lower value 1.04 | locus YNL271C, strain bni1, stronger effect = lower value 1 | locus YNL298W, strain CLA4, stronger effect = lower value 1 | locus YNL307C, strain MCK1, stronger effect = lower value 1 | locus YNL322C, strain KRE1 (second series), stronger effect = lower value 0.985 | locus YNR049C, strain mso1, stronger effect = lower value 0.994 | locus YNR052C, strain pop2, stronger effect = lower value 0.995 | locus YOL012C, strain htz1 0.863 | locus YOL147C, strain pex11, stronger effect = lower value 1.01 | locus YOR001W, strain rrp6, stronger effect = lower value 1 | locus YOR061W, strain CKA2, stronger effect = lower value 1.02 | locus YOR069W, strain VPS5, stronger effect = lower value 1 | locus YOR070C, strain gyp1, stronger effect = lower value 0.998 | locus YOR080W, strain dia2, stronger effect = lower value 0.983 | locus YOR083W, strain WHI5, stronger effect = lower value 1 | locus YOR106W, strain vam3, stronger effect = lower value 1.01 | locus YOR136W, strain idh2, stronger effect = lower value 1 | locus YOR144C, strain elg1, stronger effect = lower value 0.999 | locus YOR184W, strain ser1, stronger effect = lower value 1.03 | locus YOR265W, strain rbl2, stronger effect = lower value 0.988 | locus YOR270C, strain vph1, stronger effect = lower value 1.03 | locus YOR290C, strain snf2, stronger effect = lower value 1.03 | locus YOR316C, strain cot1, stronger effect = lower value 0.999 | locus YPL051W, strain arl3, stronger effect = lower value 0.997 | locus YPL078C, strain atp4, stronger effect = lower value 0.988 | locus YPL106C, strain sse1, stronger effect = lower value 0.991 | locus YPL240C, strain hsp82, stronger effect = lower value 0.974 | locus YPL241C, strain CIN2, stronger effect = lower value 1.01 | locus YPR119W, strain clb2, stronger effect = lower value 0.991 | locus YPR141C, strain kar3, stronger effect = lower value 1.01 | locus YPR163C, strain tif3, stronger effect = lower value 1 | locus YPR167C, strain met16, stronger effect = lower value 1 | strain wtn01, stronger effect = lower value 0.998
